Each structure is given as a SMILES string. The campaign covered roughly 330,000 compounds. About 1,900 (0.58%) were called active. Not shown: some 4% with an inconclusive outcome. Cut-off read from the data, not from the text of the source: inconclusive = inhibition above about 70% without an active follow-up result; inactive = below that. Only a sample is shown. Measured potencies and affinities stand elsewhere.

A short description of this experiment: M. tuberculosis growth inhibition, HTS (AID 449762).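 Note: bacterial growth assessed after seven days of incubation.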 The settings on record: M. tuberculosis H37Rv growth inhibition, 7H9 media; at 25 µM; active compounds read high.
For `COc1ccc(NC(=O)CSc2nc3ccccc3c(=O)[nH]2)cc1S(N)(=O)=O`, the inhibition is -3.14% (inactive).

Regarding `C(=N\Nc1nc(-c2ccccc2)cs1)/c1cccs1`, the inhibition is 28.8% (inactive).

With `CC(=O)Nc1ccc(-c2csc(N/N=C\c3ccncc3)n2)cc1`, the inhibition is 6.44% (inactive).

With `CC(CNC(=O)CN1C(=O)NC2(CCCCC2)C1=O)c1ccccc1` (stereo unspecified), the inhibition was -3.97% (inactive).

For the compound `COC(=O)c1nnn(CC(=O)NC(=O)Nc2ccccc2)c1C(=O)OC`, the inhibition was -6.63% (inactive).

On to `COc1ccc(C(=O)Nc2ccc3c(c2)C(=O)c2ccccc2C3=O)cc1OC`, for which the inhibition was 4.14% (inactive).

Take `O=C1c2ccccc2C(=O)c2c1oc(C(F)(F)F)c2C(=O)c1ccccc1`: the inhibition is 9.23% (inactive).

On to `CC(C)(C)c1ccc(C(=O)NCC(=O)OCC(=O)N2CCN(S(=O)(=O)c3ccc(Cl)cc3)CC2)cc1`, for which the inhibition was 8.58% (inactive).

On to `CC(=O)Nc1ccc(S(=O)(=O)NCc2ccc(C(=O)NCCCN3CCC(C)CC3)cc2)cc1`, for which the inhibition was 2.04% (inactive).

`Cc1ccc(S(=O)(=O)NCc2ccc(C(=O)NCCCN3CCN(C)CC3)cc2)cc1`: the inhibition was -4.79% (inactive).

Consider `N/C(=N\OC(=O)c1cnn(-c2ccccc2)c1C(F)(F)F)c1cc(C(F)(F)F)cc(C(F)(F)F)c1`, for which the inhibition is 9.61% (inactive).

As for `COc1cc(C2/C(=C(\O)c3ccc4c(c3)OCCO4)C(=O)C(=O)N2Cc2ccco2)ccc1O` (stereo unspecified), the inhibition is -4.18% (inactive).

On to `CSCc1ccc(C(=O)OCc2nc3ccccc3s2)o1`, for which the inhibition was 65.8% (inactive).

With `O=C(OCc1nc2ccccc2s1)c1ccco1`, the inhibition was 53.7% (inactive).

Turning to `CC(=O)C1=C(O)C(=O)N(c2ccc(Br)cc2)C1c1cccc([N+](=O)[O-])c1` (stereo unspecified), the inhibition is -1.11% (inactive).

On to `O=C(CS(=O)CC(=O)Nc1cnc2ccccc2c1)Nc1ccc(Cl)cc1` (stereo unspecified), for which the inhibition was 47% (inactive).

On to `CCOc1ccc(NC(=S)NC23CC4CC(CC(C4)C2)C3)cc1`, for which the inhibition was -20.5% (inactive).

With `CSc1nsc(SC)c1C(=O)OCC(F)(F)F`, the inhibition is -1.41% (inactive).

As for `CCN(CC)C(=O)CN1CCC(c2nc3cc(C)c(C)cc3[nH]2)CC1`, the inhibition was -1.85% (inactive).

Turning to `CCN1CCN(CC2COc3ccccc3O2)CC1` (stereo unspecified), the inhibition was -2.32% (inactive).

Take `CCC(C)N1C(=O)CCC1C(=O)NCCc1ccc(Cl)cc1` (stereo unspecified): the inhibition was 5.11% (inactive).

Consider `CCCCOc1ccc(CC2CCC(=O)NC2=O)cc1` (stereo unspecified), for which the inhibition was 12.4% (inactive).

With `CCOc1ccc(C(C)(C)C)cc1S(=O)(=O)n1nc(C)cc1C`, the inhibition is -3.62% (inactive).

As to `COc1cc(C(=S)N2CCOCC2)ccc1OC(=O)/C=C/c1ccco1`, the inhibition is 5.25% (inactive).

With `O=C(/C=C/c1ccccc1)Oc1ccc(C(=S)N2CCOCC2)cc1`, the inhibition was 13.4% (inactive).

In the case of `CN(C)S(=O)(=O)c1ccc(Nc2ccc(-c3ccc4c(c3)OCCO4)nn2)cc1`, the inhibition is 2.53% (inactive).

Turning to `CN(C(=O)c1cccc(NC(=O)c2ccccc2)c1)C1CCCCC1`, the inhibition was -5.84% (inactive).

Turning to `COc1ccc(-c2nn3c(-c4ccccc4)nnc3s2)cc1`, the inhibition was 36.9% (inactive).

For the compound `CCOc1ccc(-c2nn3c(-c4ccc(F)cc4)nnc3s2)cc1`, the inhibition was 0.65% (inactive).

Take `COc1ccccc1OCC(=O)N/N=C1/C=C(C)CC1`: the inhibition was 8.93% (inactive).

Take `O=C(c1ccc(CNc2c(N3CCCC3)c(=O)c2=O)cc1)N1CCN(C2CCCCC2)CC1`: the inhibition was 38.8% (inactive).

Take `COc1ccc(CNC(=O)C2CCC(CNc3c(N4CCOCC4)c(=O)c3=O)CC2)cc1` (stereo unspecified): the inhibition was -8.95% (inactive).

As to `Cc1ccc(CNC(=O)c2ccc(CNc3c(N4CCCC4)c(=O)c3=O)cc2)cc1`, the inhibition is -5.18% (inactive).

As for `COc1cc(NC(=O)c2ccc(CNc3c(N4CCOCC4)c(=O)c3=O)cc2)cc(OC)c1`, the inhibition was -10.6% (inactive).

`CC(C)C[C@H]1CNC(=O)C(=O)N1C[C@H](C)NC(=O)Cc1ccccc1`: the inhibition was -3.35% (inactive).

In the case of `N#Cc1cccc(C(=O)N(CCc2ccccc2)Cc2cccs2)c1`, the inhibition is 2.88% (inactive).

On to `Cc1cc(NC(=O)CN(C)CC(=O)Nc2ccc(F)c(F)c2F)no1`, for which the inhibition is -14.5% (inactive).

With `O=c1nc2n(c3ccc(Br)cc13)CCS2`, the inhibition is 14% (inactive).

With `N#Cc1c(-c2ccc(Br)cc2)nc2n(c1=O)CCCS2`, the inhibition is -5.36% (inactive).

Consider `CC(C)n1nnnc1-c1ccc(Cl)cc1`, for which the inhibition is -5.7% (inactive).

For the compound `Cc1ccc(C23OCCN2CCn2nc4ccccc4c23)cc1` (stereo unspecified), the inhibition is -9.54% (inactive).

In the case of `N#Cc1ccc(C23OCCN2CCn2c3c3ccccc3[n+]2[O-])cc1` (stereo unspecified), the inhibition was 21.6% (inactive).

Take `O=C(Nc1sc2c(c1C(=O)NC1CC1)CCCCCC2)c1ccco1`: the inhibition was -5.06% (inactive).

For `c1cncc(C2CC(c3cccs3)n3ncnc3N2)c1` (stereo unspecified), the inhibition was -8.25% (inactive).

`Cc1ccc2nc(/C(C#N)=C/c3ccc(O)c(O)c3)[nH]c2c1`: the inhibition was 0.8% (inactive).

Consider `Cc1ccc2nc(/C(C#N)=C/c3ccccc3C(=O)O)[nH]c2c1`, for which the inhibition is -0.89% (inactive).

With `CCc1ccccc1NC(=O)CNC(=O)c1n[nH]c(=O)c2ccccc12`, the inhibition was -6.75% (inactive).

With `C=C[C@@H]1c2cc(C)ccc2N(S(=O)(=O)c2ccc(C)cc2)[C@H](c2ccccc2)C1(C#N)C#N`, the inhibition is -12.5% (inactive).

For `COc1cc(C)ccc1OCCOc1c(Cl)cc(Cl)cc1Cl`, the inhibition is -4.9% (inactive).

For `COc1cc(C)ccc1OCCOc1c(C)cccc1Cl`, the inhibition was 62.7% (inactive).

`CC(C)Oc1ccc(C(=O)NC(Cc2c[nH]c3ccccc23)C(=O)NN)cc1` (stereo unspecified): the inhibition was 3.03% (inactive).

As for `Cc1cc(Br)ccc1NC(=O)CN1CCN(c2ccccn2)CC1`, the inhibition is -1.24% (inactive).

Turning to `CC(C)NC(=O)c1cnc(N2CCN(c3ccccn3)CC2)c2ccccc12`, the inhibition was -4.73% (inactive).

On to `COc1ccccc1C(=O)Nc1ccc(Cc2ccncc2)cc1`, for which the inhibition was -0.58% (inactive).

For the compound `COc1ccc(Br)cc1C(=O)Nc1ccc(Cc2ccncc2)cc1`, the inhibition is -1.26% (inactive).

In the case of `O=C(NCCc1ccc(Cl)cc1)C1CCCN(c2ncnc3c2nc2n3CCCCC2)C1` (stereo unspecified), the inhibition is 29.1% (inactive).

As to `CC1CCCN(C(=O)c2ccc(-c3ccccc3Cl)o2)C1` (stereo unspecified), the inhibition is 27.8% (inactive).

As for `NC(=O)C1CCN(C(=O)c2ccc(-c3ccccc3Cl)o2)CC1`, the inhibition is -1.57% (inactive).

Take `COCc1cc(C)nc(SCC[N+](C)(C)CC(=O)Nc2cccc(C)c2)c1C#N`: the inhibition was 10.4% (inactive).

As to `CNc1nc2c(-c3ccc(Cl)cc3)nnn2c2ccccc12`, the inhibition was 8.01% (inactive).

Take `NNc1nc2c(-c3ccc(Cl)cc3)nnn2c2ccccc12`: the inhibition is -3.53% (inactive).

Turning to `CCC(C)CCN1C(Nc2ccccc2)=NC[C@@H]1CC(C)C` (stereo partly specified), the inhibition is -0.75% (inactive).

As for `CN1C(C(=O)N2CCC3(CC2)OCCO3)=CC(c2ccc(F)cc2)=NS1(=O)=O`, the inhibition is 1.76% (inactive).

Turning to `Cc1nonc1OCCNc1ccc([N+](=O)[O-])c2cccnc12`, the inhibition is 2.82% (inactive).

`Cc1nonc1OCCNCCNc1ccccc1[N+](=O)[O-]`: the inhibition is 5.53% (inactive).

On to `C#CCOCCOCCOCCNc1nc(N2CCN(C(=O)C(CCC(=O)O)n3cc(C(N)CC(C)C)nn3)CC2)nc(N2CCN(C(=O)C(Cc3cc4ccccc4[nH]3)n3cc(C(N)Cc4ccc(O)cc4)nn3)CC2)n1` (stereo unspecified), for which the inhibition was 2.57% (inactive).

For `C#CCOCCOCCOCCNc1nc(N2CCN(C(=O)[C@H](CCC(=O)O)n3cc(C(N)Cc4ccc(O)cc4)nn3)CC2)nc(N2CCN(C(=O)[C@H](Cc3cc4ccccc4[nH]3)n3cc(C(N)CC(C)C)nn3)CC2)n1` (stereo partly specified), the inhibition is -1.44% (inactive).

For `CCCNC(=O)OCc1cccnc1Sc1ccc(C)cc1`, the inhibition is 3.87% (inactive).

For the compound `CC(C)(C)OC(=O)N1CCC[C@H]1c1nnc(SCc2c(F)cccc2Cl)o1`, the inhibition was 5.9% (inactive).

For the compound `Cc1noc(C)c1COC(=O)c1ccc(-c2nc3ccccc3s2)s1`, the inhibition is -0.34% (inactive).

Take `CCCNC(=O)c1ccc(-c2nc3ccccc3s2)s1`: the inhibition was 11% (inactive).

For the compound `CCCN(CC(=O)Nc1cc(Cl)ccc1Cl)C(=O)c1ccccn1`, the inhibition was -9.27% (inactive).

Turning to `Cc1ccc(SCCN2CCC(NC(=O)OCc3ccccc3)CCC2=O)cc1` (stereo unspecified), the inhibition is -5.79% (inactive).

Turning to `O=C(NC1CCC(=O)N(CCSc2ccccc2)CC1)OCc1ccccc1` (stereo unspecified), the inhibition is 1.1% (inactive).

As to `COc1cc(C(C(=O)NCC2CCCO2)N(C(=O)Cn2nnc3ccccc32)c2ccc(C(C)=O)cc2)ccc1O` (stereo unspecified), the inhibition was -7.43% (inactive).

As for `CCCCNC(=O)C1CC(c2ccccc2[N+](=O)[O-])=NO1` (stereo unspecified), the inhibition was 0.43% (inactive).

On to `CCOC(=O)c1ccc(CSc2nnc(N)s2)cc1`, for which the inhibition is 3.29% (inactive).

For the compound `CCOC(=O)CSc1nc(C2CC2)cc(-c2ccc(Cl)cc2)c1C#N`, the inhibition was -4.91% (inactive).

Regarding `Clc1ccc(-c2nnc(Sc3nc4ccccc4o3)c3ccccc23)cc1`, the inhibition was -4.13% (inactive).

For `Cc1ccc(-c2nnc(Sc3nc4ccccc4o3)c3ccccc23)cc1`, the inhibition is -10.4% (inactive).

On to `CCc1nc2cccnc2n1-c1ccc(CC(=O)O)cc1`, for which the inhibition is -1.43% (inactive).

In the case of `Fc1ccc(N2CCN(C(=S)NCc3ccco3)CC2)cc1`, the inhibition was 1.09% (inactive).

In the case of `CC1CCCN(C(=S)SCC(=O)c2cc(Br)cc(Br)c2O)C1` (stereo unspecified), the inhibition was 1.93% (inactive).

With `O=C(CSC(=S)N1CCCC1)c1ccccc1`, the inhibition is -7.15% (inactive).

Regarding `Cc1cc(NC(=O)CSc2n[nH]c(CC(C)C)n2)no1`, the inhibition was -10.9% (inactive).

With `Cc1ncc(CN2CCC(n3nccc3NC(=O)c3ccccc3)CC2)s1`, the inhibition is -15.1% (inactive).

`CCn1cc2nc(SCC(=O)Nc3ccc(F)cc3F)n(Cc3ccccc3)c(=O)c2n1`: the inhibition was -4.3% (inactive).

On to `CN(C)CCCN(C(=O)c1cc2cc([N+](=O)[O-])ccc2s1)c1nc2cc3c(cc2s1)OCCO3`, for which the inhibition was -1.83% (inactive).

With `CN(C)CCCN(C(=O)c1ccc(Br)s1)c1nc2cc3c(cc2s1)OCCO3`, the inhibition was 9.92% (inactive).

For `COc1ccc(C(C[N+](=O)[O-])c2c(-c3ccccc3)cc3ccccn23)cc1OC` (stereo unspecified), the inhibition was -0.65% (inactive).

For the compound `COc1ccc(C(C[N+](=O)[O-])c2c(-c3ccccc3)cc3ccccn23)cc1` (stereo unspecified), the inhibition is -3.56% (inactive).

As a reminder, the inhibition is the relative decrease from the control value, in per cent.

(Values after PubChem BioAssay AID449762 (Southern Research Specialized Biocontainment Screening …, 2010).)
